Measurements: PMC4336329 (PLoS ONE, 2015)
Screen size: about 310,000 compounds; about 14,000 (4.5%) showed an effect of 50% or more. The effect is printed as a negative number. The sample as a whole holds a higher share of strong results than the screen did.

Target: human ether-à-go-go-related gene (hERG) potassium channel (human, UniProt Q12809)
Assay: primary screen, population patch clamp on CHO cells stably expressing hERG; higher = less effect of the substance
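Further: peak tail current of the secondary pulse compared with the same well before compound.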

Sequence of human ether-à-go-go-related gene (hERG) potassium channel (Q12809 whole entry, looked up): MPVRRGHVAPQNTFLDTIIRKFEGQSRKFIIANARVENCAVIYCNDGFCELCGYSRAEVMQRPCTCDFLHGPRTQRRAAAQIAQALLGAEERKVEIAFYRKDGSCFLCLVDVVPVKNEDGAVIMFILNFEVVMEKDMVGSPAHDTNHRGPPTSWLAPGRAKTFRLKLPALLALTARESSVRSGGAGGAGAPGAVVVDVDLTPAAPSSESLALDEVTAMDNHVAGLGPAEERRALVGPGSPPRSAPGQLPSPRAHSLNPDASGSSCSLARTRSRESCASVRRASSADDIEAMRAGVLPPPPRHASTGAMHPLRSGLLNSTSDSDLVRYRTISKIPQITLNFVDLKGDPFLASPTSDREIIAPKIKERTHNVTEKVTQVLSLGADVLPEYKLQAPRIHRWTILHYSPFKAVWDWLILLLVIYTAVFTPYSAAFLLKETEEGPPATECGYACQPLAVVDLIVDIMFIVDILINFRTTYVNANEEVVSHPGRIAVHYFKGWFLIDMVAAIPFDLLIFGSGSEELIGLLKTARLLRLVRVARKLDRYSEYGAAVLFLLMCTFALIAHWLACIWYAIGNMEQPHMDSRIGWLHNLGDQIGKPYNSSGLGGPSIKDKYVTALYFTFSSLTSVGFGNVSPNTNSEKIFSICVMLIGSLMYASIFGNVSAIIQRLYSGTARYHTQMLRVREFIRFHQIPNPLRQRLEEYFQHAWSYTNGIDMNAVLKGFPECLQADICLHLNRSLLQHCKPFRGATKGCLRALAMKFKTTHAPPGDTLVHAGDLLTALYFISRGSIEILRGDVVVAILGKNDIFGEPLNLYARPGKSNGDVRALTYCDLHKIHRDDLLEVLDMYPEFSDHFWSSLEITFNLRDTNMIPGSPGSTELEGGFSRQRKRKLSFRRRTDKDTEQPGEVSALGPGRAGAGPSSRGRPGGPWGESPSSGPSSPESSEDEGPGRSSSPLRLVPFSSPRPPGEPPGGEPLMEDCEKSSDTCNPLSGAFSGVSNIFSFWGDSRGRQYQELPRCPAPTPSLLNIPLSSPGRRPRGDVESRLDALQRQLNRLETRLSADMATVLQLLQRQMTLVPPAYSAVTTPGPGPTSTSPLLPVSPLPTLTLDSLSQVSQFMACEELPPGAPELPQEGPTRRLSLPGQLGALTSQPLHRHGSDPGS

First: O=C(Nc1ccc(Cl)c(Cl)c1)N1CCCCCC1
Second: O=C(Nc1ccc(Cl)c(Cl)c1)N1CCC(N2CCCCC2)CC1
The “hERG current change (%, negative = inhibition) at 10uM” value of the first is higher: 2.82% for the first, -63.5% for the second.

Compared with `COc1cccc(NC(=O)N2CCC(N3CCCCC3)CC2)c1`, `Cc1ccc(NC(=O)c2cc(NC(=O)c3ccco3)ccc2N2CCCCC2)cc1` is higher in “hERG current change (%, negative = inhibition) at 10uM” value: -7.99% for the first, 13% for the second.

First: Cc1ccc(C(C)(C)C)c(OCCN2CCCC2)c1
Second: COc1ccc(OC)c(N(CC(=O)N2CCCCC2)S(=O)(=O)c2ccc(OC)c(OC)c2)c1
The “hERG current change (%, negative = inhibition) at 10uM” value of the first is lower: -19.5% for the first, 10.6% for the second.

First: CC(C)[C@@H](N)C(=O)N/N=C/c1ccc2nccnc2c1.Cl
Second: Cc1ncoc1C(=O)Nc1cccc(Cl)c1
The “hERG current change (%, negative = inhibition) at 10uM” value of the first is higher: 17.1% for the first, -7.91% for the second.

First: CC1CCN(CCCNC(=O)c2cc3c(s2)-c2ccccc2OC3)CC1
Second: CC1CCCN(CCCNC(=O)c2cc3c(s2)-c2ccccc2OC3)C1 (centres unmarked)
The “hERG current change (%, negative = inhibition) at 10uM” value of the first is higher: -74.6% for the first, -76.4% for the second.

Compared with `CN1CCN(c2ccccc2NC(=O)c2cc3c(s2)-c2ccccc2OC3)CC1`, `Cc1cccc2c1-c1sc(C(=O)Nc3ccccc3N3CCN(C)CC3)cc1CO2` is higher in “hERG current change (%, negative = inhibition) at 10uM” value: -51.3% for the first, -13.4% for the second.

First: O=C(O)c1cc2c(s1)-c1ccccc1OC2
Second: COC(=O)c1cc2c(s1)-c1ccccc1OC2
The “hERG current change (%, negative = inhibition) at 10uM” value of the first is higher: 9.73% for the first, 0.157% for the second.

First: Cc1csc(NC(=O)c2cc3c(s2)-c2ccccc2OC3)n1
Second: O=C(Nc1nccs1)c1cc2c(s1)-c1ccccc1OC2
The “hERG current change (%, negative = inhibition) at 10uM” value of the first is lower: 3.36% for the first, 16.2% for the second.

Compared with `O=C(Nc1cccnc1Cl)c1cc2c(s1)-c1ccccc1OC2`, `O=C(Nc1cccnc1)c1cc2c(s1)-c1ccccc1OC2` is higher in “hERG current change (%, negative = inhibition) at 10uM” value: -3.48% for the first, -2.06% for the second.

Compared with `CC1CC(C)CN(CCCNC(=O)c2cc3c(s2)-c2ccccc2OC3)C1` (centres unmarked), `CC1CCCC(C)N1CCCNC(=O)c1cc2c(s1)-c1ccccc1OC2` (centres unmarked) is higher in “hERG current change (%, negative = inhibition) at 10uM” value: -70.2% for the first, -69.9% for the second.

Going from `CC1CCCN(CCCNC(=O)CN2C(=O)COc3ccccc32)C1` (centres unmarked) to `CCN1CCN(CCCNC(=O)c2cc3c(s2)-c2ccccc2OC3)CC1`, the “hERG current change (%, negative = inhibition) at 10uM” value falls from -4.59% to -66.7%.

Compared with `CCOC(=O)C1CCN(C(=O)c2cc3c(s2)-c2ccccc2OC3)CC1`, `O=C(NC1CC1)c1cc2c(s1)-c1ccccc1OC2` is higher in “hERG current change (%, negative = inhibition) at 10uM” value: -38.9% for the first, 12.6% for the second.

First: C=CCn1c(SC)nc2sc3c(c2c1=O)CCc1ccccc1-3
Second: CN(C)CCNC(=O)c1cc2c(s1)-c1ccccc1OC2
The “hERG current change (%, negative = inhibition) at 10uM” value of the first is higher: 10.3% for the first, -67.2% for the second.

Going from `OCC[C@H]1C[C@H](O)[C@@H](O)[C@]2(OCCc3ccccc32)O1` to `O=C(NCCCN1CCOCC1)c1cc2c(s1)-c1ccccc1OC2`, the “hERG current change (%, negative = inhibition) at 10uM” value falls from 2.59% to -44.5%.

First: CC1(C)Cc2c(cnn2-c2ccccc2)C(NC(=O)CCN2CCCC2=O)C1 (centres unmarked)
Second: CC1CCCC(C)N1CCCNC(=O)c1ccc2c(c1)NC(=O)c1ccccc1S2 (centres unmarked)
The “hERG current change (%, negative = inhibition) at 10uM” value of the first is higher: 6.21% for the first, 4.54% for the second.

Going from `C=C1CCC[C@]2(C)C[C@H]3OC(=O)C(CNC(C)CC)[C@H]3CC12` (some centres unmarked) to `CCOC(=O)c1ccc(NC(=O)Cn2cc3c(n2)CCC(C)C3)cc1` (centres unmarked), the “hERG current change (%, negative = inhibition) at 10uM” value falls from 0.523% to -4.16%.

Going from `CCN(CC)C(=O)c1ccccc1NC(=O)c1ccccc1SC` to `COc1ccc(CC(=O)N/N=C(/C)CC(=O)N(C)c2ccccc2)cc1`, the “hERG current change (%, negative = inhibition) at 10uM” value rises from -39.6% to 9.63%.

Compared with `CCOCc1nc(C)c(Cl)c(NS(=O)(=O)c2ccc(N)cc2)n1`, `CCN1CCN(c2nc3ccccc3nc2NS(=O)(=O)c2ccc(NC(C)=O)cc2)CC1` is lower in “hERG current change (%, negative = inhibition) at 10uM” value: 13.9% for the first, 5.21% for the second.

Compared with `COc1cc(Cl)c(C)cc1NC(=O)COC(=O)c1cc(SC)ccc1Cl`, `COc1ccc(OC)c2c1C(=O)c1ccccc1C2=O` is lower in “hERG current change (%, negative = inhibition) at 10uM” value: 8.99% for the first, -5.81% for the second.

Compared with `Cc1ccc(OCCC(=O)Nc2ccc3c(c2)OCO3)cc1`, `Cc1ccc(O)c(-c2cc3ccccc3[nH]2)c1` is lower in “hERG current change (%, negative = inhibition) at 10uM” value: 0.269% for the first, -15.8% for the second.

First: CCN(Cc1ccccc1)Cc1cccc([N+](=O)[O-])c1
Second: O=C(NCc1cccs1)c1cc2c(s1)-c1ccccc1OC2
The “hERG current change (%, negative = inhibition) at 10uM” value of the first is lower: -23.5% for the first, 1.42% for the second.

Going from `O=C(O)COCC(=O)N1CCCN(c2nccc(C(F)(F)F)n2)CC1` to `COC(=O)C1=C(c2ccc(Cl)c(C(F)(F)F)c2)C[C@@H]2CC[C@H]1N2C(=O)NCC1CC1`, the “hERG current change (%, negative = inhibition) at 10uM” value falls from 17.7% to -16.3%.
